Test results reported in PubChem BioAssay AID1117293 (Broad Institute, 2014).
Potency and affinity values are given separately. Results filed as inconclusive are left out. Entries that show only a call come without a potency. Calls of active or inactive are those of the source.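 Rule for the calls: active = cytotoxic in every repeat run, with fitted half-maximal concentration at most twice the top tested dose; inconclusive = runs disagree, or flat partial drop, or poor curve fit; inactive = inactive in every run.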

Assay: HEK293T cell cytotoxicity, dose response, cytotoxicity control, CellTiter-Glo luminescence, dry powder, set 20 (AID 1117293)

Compound	outcome
CC(=O)N1CCN(C(=O)C2(NC(=O)Nc3ccc(C(F)(F)F)cc3)CCCCC2)CC1	inactive
CC(=O)N1CCN(C(=O)C2(NC(=O)NCCc3ccccc3)CCCCC2)CC1	inactive
COc1ccc(C(=O)O)cc1S(=O)(=O)Nc1ccc(N2CCCCC2)cc1C(F)(F)F	inactive
CC(=O)N1CCN(C(=O)C2CCCN2C(=O)Nc2ccc(C)cc2)CC1 (stereo not drawn)	inactive
COc1ccc(C(=O)O)cc1S(=O)(=O)Nc1cc(C(F)(F)F)ccc1N1CCOCC1	inactive
O=S(=O)(Nc1cc(C(F)(F)F)ccc1N1CCCCC1)c1ccc(Cl)cc1	inactive
CC(=O)N1CCN(C(=O)C2(NC(=O)NC(C)(C)C)CCCCC2)CC1	inactive
CC(=O)N1CCN(C(=O)C2(NC(=O)Nc3cccc(C(F)(F)F)c3)CCCCC2)CC1	inactive
